rTrxR1 inhibitor: blocks rat thioredoxin reductase 1; Potency, µM (series often up to 114 µM), inactives show at the highest dose activity change, negative = inhibition, hits mostly inhibitors; O89049; AID 588453; 390,000 tested, 1% active; recombinant rTrxR1, NADPH fluorescence consumption, selenite substrate; further: potency means the concentration at half of the fitted maximal effect; nearly all actives have a fitted effect of over 65% in size
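Rat TrxR1 (90 nM in the dispensed reagent) was pre-reduced with 400 uM NADPH for 5 min at room temperature, then incubated with compound for 15 min. After 400 uM selenite was added, NADPH fluorescence (Ex 340/Em 450 nm) was followed for 8 min.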
RORg inh: blocks mouse ROR gamma transcriptional activity. P51450. Drosophila S2 Gal4-RORgamma UAS-luciferase reporter, 20 h. Potency, µM (titrated, usually from 53.6 µM), for the others: at the top dose activity change, negative = inhibition, most hits filed as inhibitors. 310,000 tested, 5.4% active. AID 2551; further: potency means the concentration at half of the fitted maximal effect; nearly all actives have a fitted effect of over 60% in size
Target sequence (P51450 whole entry, looked up, the tested form may be a part): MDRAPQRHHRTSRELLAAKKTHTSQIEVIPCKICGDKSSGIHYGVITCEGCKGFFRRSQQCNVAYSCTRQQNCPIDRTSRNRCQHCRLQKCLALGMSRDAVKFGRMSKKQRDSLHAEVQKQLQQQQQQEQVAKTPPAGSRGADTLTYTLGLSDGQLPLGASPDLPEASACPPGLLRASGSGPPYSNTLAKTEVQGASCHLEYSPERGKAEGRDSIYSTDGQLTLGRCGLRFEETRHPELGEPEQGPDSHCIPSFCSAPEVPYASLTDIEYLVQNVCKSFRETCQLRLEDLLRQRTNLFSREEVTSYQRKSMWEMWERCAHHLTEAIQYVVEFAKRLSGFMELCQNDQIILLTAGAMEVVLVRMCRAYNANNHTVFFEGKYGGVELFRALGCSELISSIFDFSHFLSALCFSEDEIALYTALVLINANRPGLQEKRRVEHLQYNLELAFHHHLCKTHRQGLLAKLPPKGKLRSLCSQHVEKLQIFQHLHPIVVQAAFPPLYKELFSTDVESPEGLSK
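A Gal4/UAS one-hybrid system in insect cells: metallothionein-promoter Gal4–ROR gamma fusion plus Photinus luciferase reporter. Copper sulfate 700 uM final, 20 hr ambient incubation, luminescent detection after 10 min with reagent.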
FBPA coupling cs: counter-screen for Giardia aldolase inhibitors: coupling enzyme system; coupling enzyme system counterscreen, AmpLite Red fluorescence; activity change, negative = inhibition, % at 58.2 µM, hits read low; 290,000 tested, 0.67% active; in the data active means activity change below about -30%
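First, compound is pin-transferred into glyceraldehyde-3-phosphate coupling-enzyme reagent at 57.5 uM final and held 10 min at RT. Next, substrate, coupling system and AmpLite Red are added. After 20 min RT, fluorescence (525/598 nm) is read.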
VP16 counter: Gal4-VP16 reporter inhibition counter-screen; Potency, µM (highest dose often 53.6 µM), without a hit: at the top dose activity, negative = inhibition, hits mostly inhibitors; 310,000 tested, 3.5% active; Drosophila S2 Gal4-VP16 UAS-luciferase, luminescence, 20 h;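 further: Gal4-VP16 expression switched on by copper sulfate through the metallothionein promoter; potency means the concentration at half of the fitted maximal effect; nearly all actives have a fitted effect of over 50% in size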
TrxR1 substrate: is turned over as a substrate by rat TrxR1 | O89049 | purified TrxR1 substrate turnover, NADPH consumption readout | Potency, µM (series often up to 114 µM), without a hit: at the highest dose activity change, negative = substrate turnover | 390,000 tested, 0.01% active | AID 588456; further: potency means the concentration at half of the fitted maximal effect; nearly all actives have a fitted effect of over 50% in size
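Rat TrxR1, dispensed at 90 nM, was prereduced with 400 uM NADPH (final) for 5 min at ~22 deg C, then incubated with compound 15 min before 400 uM selenite. A first-read NADPH fluorescence drop versus no-compound background flagged substrates.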
GALK inh: galactokinase (human) inhibition | P51570 | Purified GALK, Kinase-Glo residual ATP luminescence | Potency, µM (series often up to 57.5 µM), inactives show top-dose activity change, negative = inhibition, most hits filed as inhibitors | 270,000 tested, 0.007% active; further: potency means the concentration at half of the fitted maximal effect
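Compounds were pin-transferred into ATP buffer (35 uM final), then GALK plus galactose (5 nM, 100 uM final) was added. After 1 h at room temperature, Kinase-Glo Plus was added and luminescence read after 10 min.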
Numbers without * were called inactive; [ ] = remark or other dose. Shown are actives, neighbours in structure and some others; about 5.9% of the full set was active somewhere. Unless noted, the call rests on the fitted dose curve; in most records, active means well fitted curve in the direction sought with a large enough effect; inconclusive means small, poorly fitted or top-dose-only effect, or another doubt; inactive means no such curve, though single readings can be large; an effect the other way counts as inactive or inconclusive. On the % scale 0 is the no-effect control and ±100 the full control effect.

Cn1c(CSc2nc3ccccc3s2)nc2ccccc21 was read as rTrxR1 inhibitor 0.3%, RORg inh 11.2µM*, FBPA coupling cs -3.0, VP16 counter inconclusive, TrxR1 substrate 0.2% and GALK inh 0.3%.
For CCC(=O)Nc1nc(NCc2ccccc2OC)n(-c2ccccc2)n1 the results were rTrxR1 inhibitor 12.5%, RORg inh 6.0%, FBPA coupling cs 2.1, VP16 counter 4.9% and TrxR1 substrate 2.2%.
COc1ccc(O)c(/C=N/NC(=O)c2ccc(N3CCCC3=O)cc2)c1 was read as rTrxR1 inhibitor 1.0%, RORg inh 2.24µM*, FBPA coupling cs 0.1, VP16 counter inconclusive, TrxR1 substrate -2.5% and GALK inh -0.6%.
Screening Cc1cccc(NS(=O)(=O)c2cccc([N+](=O)[O-])c2)n1 returned rTrxR1 inhibitor -1.9%[57.1 µM], RORg inh 5.6%, FBPA coupling cs -0.3, VP16 counter -0.1%, TrxR1 substrate -6.8% and GALK inh -0.5%.
CCOC(=O)c1c(NC(NC(=O)C(C)C)C(Cl)(Cl)Cl)sc2c1CCC2 (stereo unspecified) was read as rTrxR1 inhibitor -25.1%, RORg inh inconclusive, FBPA coupling cs 3.7, VP16 counter 5.1%, TrxR1 substrate -9.4% and GALK inh 0.7%.
Screening CCC(=O)NC(=S)Nc1ccc(NC(=O)COc2ccc(Cl)cc2Cl)cc1 returned rTrxR1 inhibitor -11.7%, RORg inh 11.2µM*, FBPA coupling cs 2.2, VP16 counter inconclusive, TrxR1 substrate -6.0% and GALK inh -1.8%.
For Cc1cc(=O)[nH]c(SCC(=O)c2ccc(O)c(O)c2)n1 the results were rTrxR1 inhibitor 56.2µM*, RORg inh -39.2%, FBPA coupling cs 2.8, VP16 counter 0.6%, TrxR1 substrate -20.4% and GALK inh -6.6%.
`COc1cccc(C(=O)Nc2cc(S(=O)(=O)N3CCOCC3)ccc2N2CCOCC2)c1` gave rTrxR1 inhibitor 8.1% and TrxR1 substrate -5.1%.
COC(=O)c1cc(NC(=O)N2c3ccccc3Sc3ccccc32)cc(C(=O)OC)c1 was read as rTrxR1 inhibitor 18.1%, RORg inh 2.4%, FBPA coupling cs 0.4, VP16 counter -2.0%, TrxR1 substrate 6.4% and GALK inh -0.2%.
For COc1ccc(S(=O)(=O)/N=C2\C=C(Nc3ccc(O)cc3)C(=O)c3ccccc32)cc1 the results were rTrxR1 inhibitor -15.0%, RORg inh 10µM*, FBPA coupling cs -31.5*, VP16 counter 5.62µM*, TrxR1 substrate -6.6% and GALK inh 0.6%.
`C=CCN(CC=C)C(=S)Nc1cc(Cl)ccc1OC` gave rTrxR1 inhibitor -18.5%, RORg inh inconclusive, FBPA coupling cs 0.0, VP16 counter -13.6%, TrxR1 substrate -12.7% and GALK inh -1.1%.
CCCCNC(=S)NNC(=O)C12CC3CC(CC(C3)C1)C2 was read as rTrxR1 inhibitor 6.1%[57.1 µM], RORg inh 14.1µM*, FBPA coupling cs 2.7, VP16 counter inconclusive, TrxR1 substrate 6.2%[57.1 µM] and GALK inh -0.5%.
Screening CC(=O)N(c1nc(CCl)cs1)c1c(C)cc(C)cc1C returned rTrxR1 inhibitor 25.0%, RORg inh 11.2%, FBPA coupling cs 4.5, VP16 counter 2.3%, TrxR1 substrate -0.1% and GALK inh 0.6%.
Screening Cc1cc(C)nc(NNC(=O)c2ccccc2O)n1 returned rTrxR1 inhibitor 6.9%, RORg inh 11.2µM*, FBPA coupling cs 0.9, VP16 counter 3.0%, TrxR1 substrate -4.8% and GALK inh 9.0%.
For O=C(NCc1ccco1)c1cccn2c(=O)c3cc4ccccc4cc3nc12 the results were RORg inh inconclusive, FBPA coupling cs -31.3*, VP16 counter 11.2µM* and GALK inh -3.9%.
Screening COc1ccc(/C=C2/SC(=S)N(CCCC(=O)Nc3ccc(O)cc3)C2=O)cc1OC returned rTrxR1 inhibitor -9.6%, RORg inh 11.3%, VP16 counter -6.7%, TrxR1 substrate -13.6% and GALK inh -7.1%.
`Cn1c(=O)n(C)c2cc(/C=N/NC(=S)NCc3ccccc3)ccc21` gave rTrxR1 inhibitor 9.1%[57.1 µM], RORg inh 10µM*, FBPA coupling cs -1.4, VP16 counter inconclusive, TrxR1 substrate -12.3% and GALK inh 1.7%.
Screening COC(=O)C1CC(=O)N(Cc2ccccc2)C1 (stereo unspecified) returned rTrxR1 inhibitor 5.7%, RORg inh -16.8%, FBPA coupling cs 0.8, VP16 counter 10.3%, TrxR1 substrate -1.0% and GALK inh -1.0%.
Screening Cn1c(=S)[nH]c2cc(C(=O)N3CCN(Cc4cccs4)CC3)ccc2c1=O returned rTrxR1 inhibitor -21.5% and TrxR1 substrate 0.0%.
Screening C=CCn1c(NC(=O)c2ccco2)nc2ccccc21 returned rTrxR1 inhibitor 22.6%, RORg inh 3.98µM*, VP16 counter 3.55µM*, TrxR1 substrate 4.6% and GALK inh -4.8%.
For CCCCNCc1cc(Cl)c(OCCC)c(OCC)c1 the results were rTrxR1 inhibitor -19.9%, RORg inh -21.0%, FBPA coupling cs -1.7, VP16 counter 12.4%, TrxR1 substrate 3.7% and GALK inh -2.5%.
COc1ccc(Nc2oc(COc3ccccc3OC)nc2C#N)cc1 was read as rTrxR1 inhibitor 44.7µM*, RORg inh -3.6%, FBPA coupling cs -3.1, VP16 counter 0.5%, TrxR1 substrate -7.5% and GALK inh 0.4%.
Screening O=C(N/N=C/c1ccoc1)c1cc(Br)ccc1O returned rTrxR1 inhibitor -30.5%, RORg inh 3.55µM*, FBPA coupling cs -6.3, VP16 counter 3.98µM*, TrxR1 substrate -19.1% and GALK inh 6.1%.
Screening COCCNC(=S)N(CCc1c(C)[nH]c2ccc(F)cc12)Cc1cccs1 returned rTrxR1 inhibitor 28.5%, RORg inh 7.94µM*, FBPA coupling cs -1.0, VP16 counter inconclusive, TrxR1 substrate 3.2% and GALK inh -1.5%.
Screening N#CC1=C(N)Oc2n[nH]c(-c3ccccn3)c2C1c1c(F)cccc1Cl (stereo unspecified) returned rTrxR1 inhibitor -10.9%, RORg inh 3.16µM*, FBPA coupling cs -21.7, VP16 counter 8.91µM*, TrxR1 substrate -6.6% and GALK inh 2.7%.
For COc1ccccc1C(=O)NNC(=O)c1cccc(O)c1 the results were rTrxR1 inhibitor 6.8%, RORg inh inconclusive, FBPA coupling cs 0.8, VP16 counter inconclusive, TrxR1 substrate 1.4% and GALK inh -0.5%.
